Molecules are shown by their SMILES. Inconclusive results are not listed. A number with no mark means an inactive call. Calls of active or inactive are those of the source. Calls come from the whole dose curve; as a rule, active = well fitted inhibition curve with a large enough effect; inconclusive = small, poorly fitted or top-dose-only effect; inactive = flat fitted curve, though single readings scatter.

We go through 33 compounds from PubChem BioAssay (NCATS).
Potency is the fitted concentration of half-maximal effect.

Test system in one experiment: not listed separately
In words: qHTS profiling for inhibitors of Plasmodium falciparum proliferation (AID 504749).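 For activity, negative = inhibition: 0% = DMSO vehicle and full inhibition = artemisinin control.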 Note: nearly all actives have a fitted effect of over 60% in size. As to conditions: P. falciparum in erythrocytes, SYBR Green DNA, 72 h; at 28.7 µM (top of the series); parasite line A. An outline of the steps:
(§1)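 Infected RBCs, 0.3% parasitemia/2.5% Hct final; cpd 72 h, 37 C, 5% CO2; lysis buffer with saponin/triton/SYBR Green I, o/n RT dark; FI 485/535; norm. to artemisinin (0.29 uM) and DMSO.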
Take `CC1=C(C(=O)O)N2C(=O)[C@@H](NC(=O)[C@H](N)c3ccccc3)[C@H]2SC1`: the activity, negative = inhibition was 3.04%.
The same measure, in the same setting: to `CN(C)CCOC(c1ccc(Cl)cc1)c1ccccn1` (stereo not drawn) belongs 5.62%; to `CC[N+](C)(CC)CCOC(=O)C(O)(c1ccccc1)C1CCCCC1` (stereo not drawn), -48%; to `O=C1C(O)=C(O)C(=O)C(O)=C1O`, 5.3%.
Turning to `O=[N+]([O-])c1cccc(S(=O)(=O)NCCNS(=O)(=O)c2cccc([N+](=O)[O-])c2)c1`, the activity, negative = inhibition was -25.4%.
As to `CCN(CC)CCOC(=O)C1(c2ccccc2)CCCC1`, the activity, negative = inhibition is -50.7%.
Same read-out and setting: for `CO[C@]12C[C@@H](COC(=O)c3cncc(Br)c3)CN(C)[C@@H]1Cc1cn(C)c3cccc2c13` the value was -17.9%.

The experiment is the same for the next values; noted with them: P. falciparum in erythrocytes, SYBR Green DNA, 72 h; at 28.7 µM (top of the series); parasite line B.
As for `CN1CCN(c2c(F)cc3c(=O)c(C(=O)O)cn4c3c2SCC4)CC1`, the activity, negative = inhibition was -29%.
Same read-out and setting: to `CN1CCC[C@@H]1CCO[C@](C)(c1ccccc1)c1ccc(Cl)cc1` belongs -15.8%; to `O=C(NC1CCN(CCc2c[nH]c3ccccc23)CC1)c1ccccc1`, -5.78%.
`OC(C#CCN1CCCC1)(c1ccccc1)c1ccccc1`: the activity, negative = inhibition is -24.9%.
Still for that read-out and setting: for `Cn1c(=O)c2[nH]c(Br)nc2n(C)c1=O` the value was -4.72%.
Regarding `O=C1C(O)=C(O)C(=O)C(O)=C1O`, the activity, negative = inhibition was 12.3%.
Same read-out and setting: to `CCCCCCCCCCCCOCCOCCOCCOCCOCCOCCOCCOCCOCCO` belongs -26%; to `CCN(CC)CCOC(=O)C1(c2ccccc2)CCCC1`, -32%.
Same read-out and setting: to `CCNC(=O)/C=C/c1cccc(Br)c1` belongs -15.2%.

Still in this experiment, the particulars now being: P. falciparum in erythrocytes, SYBR Green DNA, 72 h; parasite line A.
With `CC(=O)O[C@]1(C(C)=O)CC[C@H]2[C@@H]3C=C(Cl)C4=CC(=O)CC[C@]4(C)[C@H]3CC[C@@]21C`, the Potency is 12.6 µM (active).
As for `COc1ccc(C(Cl)=C(c2ccc(OC)cc2)c2ccc(OC)cc2)cc1`, the Potency was 3.98 µM (active).
Still for that read-out and setting: for `Oc1c(Cl)cc(Cl)c(Cl)c1Cc1c(O)c(Cl)cc(Cl)c1Cl` the value was 11.2 µM (active).

The same experiment, now with this note: P. falciparum in erythrocytes, SYBR Green DNA, 72 h; parasite line B.
In the case of `COc1ccc(C(Cl)=C(c2ccc(OC)cc2)c2ccc(OC)cc2)cc1`, the Potency is 3.98 µM (active).
Still for that read-out and setting: for `CCCN(CCc1cccs1)[C@H]1CCc2c(O)cccc2C1` the value was 4.47 µM (active).
On the same count and under the same terms, to `Cc1ccc2c(Br)cc(Br)c(O)c2n1` belongs 12.6 µM (active); to `Oc1ccc(Cl)cc1Cc1cc(Cl)ccc1O`, 11.2 µM (active).

Another experiment concerns 3D7. Described as above. As to conditions: P. falciparum in erythrocytes, SYBR Green DNA, 72 h; series mostly up to 28.7 µM; activity, negative = inhibition: at the top concentration. An outline of the steps:
as §1
As to `CN1CCN(c2c(F)cc3c(=O)c(C(=O)O)cn4c3c2SCC4)CC1`, the “activity, negative = inhibition” value was -13.1%.
For the compound `CC(C)(C)NC[C@H](O)COc1nsnc1N1CCOCC1`, the Potency is 6.31 µM (active).
On to `Cc1cc(CC(=O)O)c(C)n1-c1ccc(Cl)cc1`, for which the “activity, negative = inhibition” value was -27.4%.
Take `CN1CCC[C@@H]1CCO[C@](C)(c1ccccc1)c1ccc(Cl)cc1`: the “activity, negative = inhibition” value is -29.1%.
As to `CC1=C(C(=O)O)N2C(=O)[C@@H](NC(=O)[C@H](N)c3ccccc3)[C@H]2SC1`, the “activity, negative = inhibition” value is -1.39%.
Take `OC(C#CCN1CCCC1)(c1ccccc1)c1ccccc1`: the “activity, negative = inhibition” value is -0.695%.
Same read-out and setting: for `Cn1c(=O)c2[nH]c(Br)nc2n(C)c1=O` the value was -5.52%; for `CN(C)CCOC(c1ccc(Cl)cc1)c1ccccn1` (stereo not drawn), -0.261%.
`COc1cc(N)c(Cl)cc1C(=O)NC1CCN(Cc2ccccc2)CC1`: the “activity, negative = inhibition” value was -4.88% [at 12.8 µM].
As to `CCCN(CCc1cccs1)[C@H]1CCc2c(O)cccc2C1`, the Potency is 14.1 µM (active).
For the compound `O=C(O)CCc1nc2ccccc2[nH]1`, the Potency was 0.0045 µM (active).
The same measure, in the same setting: for `CN1CCc2cccc3c2[C@H]1Cc1ccc(O)c(O)c1-3` the value was 7.94 µM (active).
Turning to `O=[N+]([O-])c1cccc(S(=O)(=O)NCCNS(=O)(=O)c2cccc([N+](=O)[O-])c2)c1`, the “activity, negative = inhibition” value is -28%.
For `Oc1ccc(Cl)cc1Cc1cc(Cl)ccc1O`, the “activity, negative = inhibition” value was -19.1%.
Same read-out and setting: to `COc1ccc(C(=O)c2ccccc2O)c(O)c1` belongs 4.35% [at 12.8 µM]; to `CO[C@]12C[C@@H](COC(=O)c3cncc(Br)c3)CN(C)[C@@H]1Cc1cn(C)c3cccc2c13`, -14.9%; to `CCNC(=O)/C=C/c1cccc(Br)c1`, -1.87%.

The next experiment has as its system 7G8. The description is as above. The conditions noted are these: P. falciparum in erythrocytes, SYBR Green DNA, 72 h; series mostly up to 28.7 µM; activity, negative = inhibition: at the top concentration. An outline of the steps: as §1
Regarding `CC(=O)O[C@]1(C(C)=O)CC[C@H]2[C@@H]3C=C(Cl)C4=CC(=O)CC[C@]4(C)[C@H]3CC[C@@]21C`, the Potency is 11.2 µM (active).
Same read-out and setting: for `CC(C)(C)NC[C@H](O)COc1nsnc1N1CCOCC1` the value was 0.631 µM (active).
On the same count and under the same terms, to `Cc1cc(CC(=O)O)c(C)n1-c1ccc(Cl)cc1` belongs 11.2 µM (active).
Same read-out and setting: to `CC(C)(C)CC(C)(C)c1ccc(O)c(-n2nc3ccccc3n2)c1` belongs 5.01 µM (active); to `CN1CCC[C@@H]1CCO[C@](C)(c1ccccc1)c1ccc(Cl)cc1`, 10 µM (active).
Regarding `CC1=C(C(=O)O)N2C(=O)[C@@H](NC(=O)[C@H](N)c3ccccc3)[C@H]2SC1`, the “activity, negative = inhibition” value is 2.53%.
`CN(CCCN1c2ccccc2CCc2ccccc21)CC(=O)c1ccc(Cl)cc1`: the Potency was 1.41 µM (active).
For the compound `O=C(NC1CCN(CCc2c[nH]c3ccccc23)CC1)c1ccccc1`, the Potency is 10 µM (active).
Take `O=S(c1cc(Cl)cc(Cl)c1O)c1cc(Cl)cc(Cl)c1O`: the “activity, negative = inhibition” value was -11.7%.
Consider `OC(C#CCN1CCCC1)(c1ccccc1)c1ccccc1`, for which the Potency is 11.2 µM (active).
For the compound `O=C(CN1CCN(Cc2ccc3c(c2)OCO3)CC1)N1c2ccccc2Sc2ccccc21`, the Potency is 7.94 µM (active).
`Cn1c(=O)c2[nH]c(Br)nc2n(C)c1=O`: the “activity, negative = inhibition” value was -7.21%.
Consider `CCN(CC)CCOc1ccc2c(c1)C(=O)c1cc(OCCN(CC)CC)ccc1-2`, for which the Potency is 7.94 µM (active).
On the same count and under the same terms, for `CCCN(CCc1cccs1)[C@H]1CCc2c(O)cccc2C1` the value was 1 µM (active); for `Cc1ccc2c(Br)cc(Br)c(O)c2n1`, 7.08 µM (active); for `CC(C)(Cc1c[nH]c2ccccc12)NCC(O)COc1ccccc1C#N` (stereo not drawn), 8.91 µM (active).
As for `CCCCCCCCCCCCOCCOCCOCCOCCOCCOCCOCCOCCOCCO`, the Potency was 12.6 µM (active).
Same read-out and setting: for `CN1CCc2cccc3c2[C@H]1Cc1ccc(O)c(O)c1-3` the value was 2.24 µM (active); for `COC(=O)C(c1ccccc1Cl)N1CCc2sccc2C1` (stereo not drawn), 10 µM (active); for `Oc1ccc(Cl)cc1Cc1cc(Cl)ccc1O`, 11.2 µM (active).
Still for that read-out and setting: for `Oc1c(Cl)cc(Cl)c(Cl)c1Cc1c(O)c(Cl)cc(Cl)c1Cl` the value was 4.47 µM (active); for `COc1ccc(C(=O)c2ccccc2O)c(O)c1`, 3.16 µM (active).
With `CCNC(=O)/C=C/c1cccc(Br)c1`, the “activity, negative = inhibition” value was -10.7%.
